DT40 TDP1 no CPT: qHTS for Inhibitors of human tyrosyl-DNA phosphodiesterase 1 (TDP1): qHTS in cells in absence of CPT. DT40 Tdp1-/- hTDP1 cells, no CPT, ATP luminescence, 48 h. Potency, µM (doses to about 46.2 µM), without a hit: top-dose activity change, negative = growth inhibition, actives largely listed as inhibitors. 420,000 tested, 15% active; further: on the % scale 0 is the no-effect control and ±100 the full control effect; nearly all actives have a fitted effect of over 55% in size
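Cells were dispensed at 400 per well, compounds added by pin tool, plates incubated ≥48 hr at 37 °C, then CellTiter-Glo added for 30 min at room temperature before luminescence reading. Line: DT40 Tdp1-/- complemented with hTDP1; camptothecin omitted.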
HepG2 tox: kills HepG2 cells in TGF-b inhibitor counter-screen. HepG2 CAGA-GFP viability, ATP luminescence, 18 h. Potency, µM (top dose mostly 46.1 µM), inactives show top-dose activity change, negative = cytotoxicity, hits mostly cytotoxic. 410,000 tested, 0.76% active
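CellTiter-Glo luminescence gave cytotoxicity after 18 hours at 37 degrees C. The cells were HepG2 CAGA-GFP in 1% FBS DMEM, stimulated with 500 pg/mL TGF-beta after compound addition. %Activity was normalised to no-cell wells (complete cell-killing) and DMSO (no toxicity), and curves were fitted and classified.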
ATXN viability: reduces viability in counter-screen for ATXN expression inhibitors; S2 cells (HEK-293 line with an ATXN2-luciferase reporter) viability, CellTiter-Fluor protease fluorescence, 24 h; Potency, µM (highest dose often 56.7 µM), most hits filed as cytotoxic; 400,000 tested, 0.49% active; AID 651635; further: nearly all actives have a fitted effect of over 40% in size
DT40 TDP1 CPT: growth inhibition of DT40 Tdp1-/-;hTDP1 cells with camptothecin (screen for TDP1 inhibitors); chicken DT40 Tdp1-/-;hTDP1 cells + 20 nM CPT, ATP luminescence, 48 h; Potency, µM (top dose mostly 46.2 µM), for inactives: at the highest dose activity change, negative = growth inhibition, hits mostly inhibitors; 420,000 tested, 12% active; AID 686979; further: on the % scale 0 is the no-effect control and ±100 the full control effect; nearly all actives have a fitted effect of over 55% in size
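Chicken DT40 Tdp1-/- cells complemented with human TDP1, 400 cells/well, exposed to compounds plus 20 nM camptothecin for at least 48 h at 37 C; viability read as ATP content by CellTiter-Glo luminescence.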
ATXN2 expr inh: inhibitors of ATXN2 expression; Potency, µM (top dose mostly 57 µM), without a hit: at the top dose activity change, negative = inhibition, hits mostly inhibitors; AID 1745845; HEK-293 ATXN2-luciferase reporter, luminescence, 24 h; 360,000 tested, 0.72% active; further: on the % scale 0 is the no-effect control and ±100 the full control effect; nearly all actives have a fitted effect of over 55% in size
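ATXN2-luciferase reporter cells (luciferase flanked by upstream and downstream ATXN2 gene portions) were treated 24 h at 37 °C with compounds at up to 57 uM. SteadyGlo luminescence gave expression; GF-AFC fluorescence gave viability.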
TGFb SMAD3 inh: inhibitors of TGF-b signaling | HepG2 CAGA-GFP TGF-b/SMAD3 reporter, GFP fluorescence, 18 h; TGF-beta stimulated, 500 pg/mL final | Potency, µM (series often up to 46.1 µM), inactives show at the top dose activity, negative = inhibition, actives largely listed as inhibitors | 410,000 tested, 1.2% active | AID 588855; further: on the % scale 0 is the no-effect control and ±100 the full control effect; nearly all actives have a fitted effect of over 65% in size
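Smad-responsive CAGA-GFP expression was quantified in HEPG2 cells exposed to compounds and 500 pg/mL final TGF-beta for 18 h at 37 degrees C; unstimulated wells defined full inhibition.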
* hit, by the source's call; [ ] = remark or other dose. Sampled rows, rich in hits. Any-hit rate of the full collection: about 17%. The call rests on the fitted dose curve; in most records, active means well fitted curve in the direction sought with a large enough effect; inconclusive means small, poorly fitted or top-dose-only effect, or another doubt; inactive means no such curve, though single readings can be large; an effect the other way counts as inactive or inconclusive. Potency means the concentration at half of the fitted maximal effect.

Screening CCOC(=O)C1(Cc2ccccc2)CCCN(C(=O)COc2ccccc2OC)C1 (centres undefined) returned DT40 TDP1 no CPT 13µM*, HepG2 tox -35%, ATXN viability inactive, DT40 TDP1 CPT 23µM* and TGFb SMAD3 inh -1%.
`CCN(CC(=O)Nc1ccccc1OC)C(=O)CSCC(=O)Nc1cccc(C)c1` gave DT40 TDP1 no CPT -6%, HepG2 tox -4%, ATXN viability inconclusive, DT40 TDP1 CPT -18%, ATXN2 expr inh -4% and TGFb SMAD3 inh 2%.
`Cc1ccc(NC(=O)C2=COCCO2)cc1S(=O)(=O)N1CCOCC1` gave DT40 TDP1 no CPT -28%, HepG2 tox 7%, ATXN viability inactive, DT40 TDP1 CPT 7%, ATXN2 expr inh -6% and TGFb SMAD3 inh 0%.
For O=C(N/N=C/c1cc([N+](=O)[O-])ccc1Cl)c1cnccn1 the results were DT40 TDP1 no CPT 5.8µM*, HepG2 tox -2%, ATXN viability inactive, DT40 TDP1 CPT 3.3µM*, ATXN2 expr inh -27% and TGFb SMAD3 inh -10%.
Screening Cn1cccc1C(=O)N1CCC2(CC1)CN(C(=O)Nc1cccc(C#N)c1)C2 returned DT40 TDP1 no CPT inconclusive and DT40 TDP1 CPT -6%.
Cc1ccccc1C(=O)Nc1cccc(NC(=O)c2ccc(-c3ccc(Br)cc3)o2)c1 was read as DT40 TDP1 no CPT 8.2µM*, HepG2 tox -63%, ATXN viability inactive, DT40 TDP1 CPT 23µM*, ATXN2 expr inh -25% and TGFb SMAD3 inh -6%.
`O=S(=O)(NNc1ncc(C(F)(F)F)cc1Cl)c1ccccc1` gave DT40 TDP1 no CPT inconclusive, HepG2 tox -26%, ATXN viability inactive, DT40 TDP1 CPT 16µM*, ATXN2 expr inh -5% and TGFb SMAD3 inh -5%.
For CCN1CCN(CC(=O)N2N=C(c3cccs3)CC2c2ccc(C)cc2)C(=O)C1=O (centres undefined) the results were DT40 TDP1 no CPT -26%, HepG2 tox 11%, ATXN viability inconclusive, DT40 TDP1 CPT 0%, ATXN2 expr inh -14% and TGFb SMAD3 inh -2%.
COc1cc(C(=O)NCC(c2ccc(N(C)C)cc2)N2CCc3ccccc32)cc(OC)c1OC (centres undefined) was read as DT40 TDP1 no CPT 18µM*, HepG2 tox -46%, DT40 TDP1 CPT 7.3µM* and TGFb SMAD3 inh -26%.
For COc1ccc2[nH]cc(CCNC(=O)Nc3ccccc3C)c2c1 the results were DT40 TDP1 no CPT -7%, HepG2 tox -8%, ATXN viability inactive, DT40 TDP1 CPT 26%, ATXN2 expr inh -11% and TGFb SMAD3 inh -7%.
COc1cc(C=O)ccc1OCCSc1ccc(Cl)cc1 was read as DT40 TDP1 no CPT -14%, HepG2 tox -14%, ATXN viability inactive, DT40 TDP1 CPT -13%, ATXN2 expr inh 35% and TGFb SMAD3 inh -19%.
`COc1ccccc1CC(O)CC1c2c(cc3c(c2OC)OCO3)CCN1C` (centres undefined) gave DT40 TDP1 no CPT 10µM*, HepG2 tox -19%, ATXN viability inactive, DT40 TDP1 CPT 12µM*, ATXN2 expr inh inconclusive and TGFb SMAD3 inh -17%.
For O=c1c2cc3c(nc2ncn1Cc1ccc(Cl)cc1)CCCC3 the results were DT40 TDP1 no CPT inconclusive, HepG2 tox 0%, ATXN viability inconclusive, DT40 TDP1 CPT inconclusive, ATXN2 expr inh 0% and TGFb SMAD3 inh 1%.
CCc1ccc(OCC(=O)Nc2ccc(S(=O)(=O)Nc3ccccn3)cc2)cc1 was read as DT40 TDP1 no CPT -2%, HepG2 tox 5%, ATXN viability inactive, DT40 TDP1 CPT 16%, ATXN2 expr inh 0% and TGFb SMAD3 inh 3%.
For Cc1c(Br)c([N+](=O)[O-])nn1CC(=O)N1CCN(C23CC4CC(CC(C4)C2)C3)CC1 the results were DT40 TDP1 no CPT -23%, HepG2 tox 0%, ATXN viability inactive, DT40 TDP1 CPT -19% and TGFb SMAD3 inh -14%.
